# This is a sample that favours compounds with a hit; in the whole collection about 8.1% have one here.
# SW480 rereplic: A quantitative high throughput screen for small molecules that induce DNA re-replication in SW480 colon adenocarcinoma cells. SW480 DNA re-replication, Hoechst DNA content imaging, 48 h. Potency, µM (doses to about 46.1 µM), without a hit: top-dose re-replication activation, actives largely listed as activators. actives 1.8% (n = 340,000). AID 624297, 2012; also: % of control where 0% means no effect; nearly all actives have a fitted effect of over 55% in size
#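 SW480 cells exposed to compounds for 48 hr at 37 C, 5% CO2, then Hoechst-stained 40 min. Nuclear DNA content imaged by fluorescence scanning (405 nm excitation, 500-530 nm emission); re-replication scored as increased high-intensity nuclei.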
# MCF10A rereplic: A quantitative high throughput screen for small molecules that induce DNA re-replication in MCF 10a normal breast cells | MCF 10A DNA re-replication, Hoechst nuclear intensity, 48 h | Potency, µM (titrated, usually from 46.1 µM), inactives show at the top dose activity, positive = re-replication, usual class: activators | actives 2.9% (n = 350,000); also: % of control where 0% means no effect; nearly all actives have a fitted effect of over 50% in size
# ELG1 DNA repair: qHTS screen for small molecules that inhibit ELG1-dependent DNA repair in human embryonic kidney (HEK293T) cells expressing luciferase-tagged ELG1. Potency, µM (doses to about 46.1 µM), for the others: at the top dose activity change, negative = inhibition, hits mostly inhibitors. actives 2.3% (n = 330,000). AID 504467, 2011. HEK293T ELG1-luciferase reporter, luminescence, 16 h; DNA damage induced by 5-fluorouridine; also: % is scaled to controls: 0 for no effect and ±100 for the full control effect; nearly all actives have a fitted effect of over 55% in size
#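 Overnight (16 hr) co-exposure of 2,000 cells/well to 5-fluorouridine and compound at 37 °C preceded detection. Luciferase was quantified via ONE-Glo luminescence; loss of signal denotes inhibition.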
# KB-3-1 cytotox: qHTS assay for MDR1-selective chemotherapeutics: Primary screen using the parental adenocarcinoma cell KB-3-1; KB-3-1 viability, CellTiter-Glo ATP luminescence, 72 h; Potency, µM (doses to about 46.1 µM), hits mostly cytotoxic; actives 1.4% (n = 400,000); also: % is scaled to controls: 0 for no effect and ±100 for the full control effect; nearly all actives have a fitted effect of over 60% in size
#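 Here the drug-naive KB-3-1 line serves as comparator for MDR sub-line selectivity; cells received compound titrations, 72 h at 37 °C, then CellTiter-Glo readout.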
# KB-V1 MDR tox: qHTS assay for MDR1-selective chemotherapeutics: Primary screen using the drug-selected MDR subline cells KB-V1. KB-V1 MDR cells viability, CellTiter-Glo, 72 h. Potency, µM (series often up to 46.1 µM), hits mostly cytotoxic. actives 3.4% (n = 400,000). AID 1347076, 2019; also: % is scaled to controls: 0 for no effect and ±100 for the full control effect; nearly all actives have a fitted effect of over 60% in size
#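 Potencies derive from concentration-effect curves fitted to normalized luminescence (CellTiter-Glo) of KB-V1 cells treated for 72 h at 37 degrees C in phenol-red-free DMEM containing 10% FBS.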
# The depositor's hits bear a star; i = inactive; ? = inconclusive; . = not tested or not shown; [ ] = dose if it differs, or a comment. Calls follow the shape of the dose curve; as a rule, active = well fitted curve in the direction sought with a large enough effect; inconclusive = small, poorly fitted or top-dose-only effect, or another doubt; inactive = no such curve, though single readings can be large; an effect the other way counts as inactive or inconclusive. Potency is read from the fitted curve at half-maximal effect.
SMILES,SW480 rereplic,MCF10A rereplic,ELG1 DNA repair,KB-3-1 cytotox,KB-V1 MDR tox
CSc1nc(N)nc(SCC(=O)Nc2ccc(Cl)cc2)c1C#N,-4%,1%,-3%,?,i
CCn1c(O)c(C=Nc2ccccc2)n(-c2ccccc2)c1=S,17%[9.22 µM],3%,12%,5.8µM*,?
Cc1cccn2c(=O)c3cc(C(=O)NCCc4ccccc4)c(=N)n(CC4CCCO4)c3nc12 (stereo not drawn),-5%,?,-13%,i,i
CC(=O)Nc1ccccc1C(=O)N1CCN(Cc2ccc3c(c2)OCO3)CC1,-24%,-3%,10%,i,i
CCOc1ccc(-c2nc(CSCC(=O)N3CCN(c4cccc(C(F)(F)F)c4)CC3)c(C)o2)cc1,.,.,.,?,18µM*
CCOc1cc(/C=N/NC(=O)CN2CCOCC2)ccc1OCc1ccccc1,-16%,-10%,1%,i,?
COCCNC(=O)c1c(N)n(CCCn2ccnc2)c2nc3ccccc3nc12,?,12µM*,?,i,i
COc1cccc(-c2nn(-c3ccc(C)cc3)cc2C(=O)N2CCc3cc(OC)c(OC)cc3C2)c1,?,?,?,18µM*,23µM*
O=c1c2ccccc2nc(-c2ccc([N+](=O)[O-])cc2)n1O,?,3%,?,i,?
O=C(NCC1CCCO1)c1ccc(NC(=O)C2C3C=CC(C3)C2C(=O)O)cc1 (stereo not drawn),2%,-2%,8%,i,i
O=C(Nc1cc(-c2nc3cc(Cl)ccc3o2)ccc1Cl)c1cccs1,.,.,.,i,i
COc1cc(C(=O)NNC(=O)Nc2ccc([N+](=O)[O-])cc2)cc(OC)c1OC,10%,24%,-15%,i,i
Cc1ccc(C(=O)NNC(=O)c2ccncc2)cc1[N+](=O)[O-],-3%,0%,11%,i,i
O=c1c2c(nc3cc(-c4cccc(Cl)c4)[nH]n13)CCC2,11%,?,?,i,i
CCC(C)NS(=O)(=O)c1ccc(NC(=O)C(Sc2ccccc2)c2ccccc2)cc1 (stereo not drawn),?,?,?,?,16µM*
Cc1ccc(CNC(=O)C(=O)NCC2CCCN2S(=O)(=O)c2cc(C)ccc2C)cc1 (stereo not drawn),?,-17%,?,i,i
CCOc1ccc(S(=O)(=O)NCc2ccco2)c2ccccc12,?,?,2%,i,?
Cc1cc(N2CCOCC2)nc(N2CCOCC2)c1C#N,.,.,.,?,7.3µM*
Cc1cc(N2CCOCC2)c(F)cc1C(=O)c1ccccc1,-7%,4%,-16%,i,18µM*
CC(C)(C)c1nnc(NC(=O)c2ccc3c(c2)OCO3)s1,-7%,0%,?,i,i
O=C(NC1(C(F)(F)F)N=C(c2ccccc2)NC1=O)c1ccc(Cl)cc1Cl (stereo not drawn),4%,-5%,9%,i,18µM*
CC(=O)c1ccc(N2CCN(C(=O)c3nn(Cc4ccccc4)c(=O)c4ccccc34)CC2)cc1,-46%[1.84 µM],?,9.2µM*,i,?
CC(C)Cn1cnc2c(SCc3ccccc3F)nc(N)nc21,-14%,?,.,i,?
O=C(NCc1cccnc1)c1ccc(COc2ccccc2Cl)cc1,?,5%,?,i,i
Cc1cc(C(=O)N/N=C/c2ccc([N+](=O)[O-])s2)c2ccccc2n1,25%,?,21µM*,?,i
SMILES,SW480 rereplic,MCF10A rereplic,ELG1 DNA repair,KB-3-1 cytotox,KB-V1 MDR tox
Cc1ccc(C(=O)CCNc2ccccc2)o1,?,7.1µM*,.,i,i
COc1ccccc1/C=C/C(=O)Nc1ccc2c(c1)CCC2,-7%,12%,?,i,i
CCN(CC)S(=O)(=O)c1ccc(OC)c(NC(=S)Nc2ccc(C)c(C)c2)c1,?,?,-11%,i,18µM*
O=C(N/N=C/c1cc([N+](=O)[O-])ccc1O)C12CC3CC(CC(C3)C1)C2,?,7.3µM*,?,?,i
COC(=O)c1ccc(Oc2nc(Nc3ccc(C)c(C)c3)nc(N(C)C)n2)cc1,?,3%,21µM*,i,i
O=c1[nH]c2cc3c(cc2cc1CN(Cc1ccccc1)Cc1nnnn1Cc1ccco1)OCCO3,?,-7%,?,i,23µM*
CC(/C=N\Nc1nnc2c(n1)[nH]c1c(C)cccc12)=C\c1ccco1,-1%,7%,?,i,i
CCCCCCCCN1C(=O)[C@H](CC(=O)NCCCOC)C[C@@]2(C(=O)OC)CC(C)(C)CC=C12,.,.,.,i,i
CC(C)C(=O)Nc1nc2cc3c(cc2s1)OCCO3,5%,15%,?,i,i
C[C@@H]1COC(=O)[C@H](Cc2ccc(F)cc2)C/C=C\C[C@@H](CC(=O)N[C@H](CO)Cc2ccccc2)C(=O)N1,0%,-6%,?,i,i
COC(=O)c1ccc(-n2c(C)cc(-c3csc(NC(=O)c4ccc(S(=O)(=O)N(C)C)cc4)n3)c2C)cc1,1%,0%,13µM*,i,i
COc1ccsc1C(=O)Nc1ccc(F)cc1F,0%,13%,?,i,i
COc1ccccc1CN(Cc1nc2ccccc2c(=O)[nH]1)S(=O)(=O)c1ccc(C)cc1,1%,-5%,23µM*,i,i
COc1ccc(N2CCN(C(=O)CN=C3NS(=O)(=O)C(c4ccc(C)cc4)=C3C)CC2)cc1,-5%,-2%,?,i,3.7µM*
COc1ccc(S(=O)(=O)NCCc2ccncc2)cc1,12%,7%,11%,i,i
Cc1ccc(C)c(C(=O)Cn2ncc(Cl)c(Cl)c2=O)c1,?,4.6µM*,?,?,?
CCOC(=O)c1ccccc1Nc1nc2ccc(C)cc2n2nnnc12,.,.,.,i,i
Cc1cccc(NC(=O)CSc2nc(COc3ccccc3)nc3ccccc23)c1C,-8%,-6%,?,i,?
